# Bioassay records: PubChem, Broad Institute
# Hits are enriched below; roughly 3.1% of the tested compounds scored in any of these assays.
# C2C12 statin: suppressors of simvastatin-induced myotoxicity in C2C12 myotubes | ATP luminescence, 48 h; scaled: DMSO 0, geranylgeraniol control 100 | rescue of ATP level, % at 7.49 µM | hit rate 0.78% among 330,000;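 active = mean ATP rescue above about 67%, or every replicate alone reaching that limit, limit read from the data, passing the limit was not always enough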;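 note: myotubes were challenged with 10 µM simvastatin during compound exposure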
# PAX8 reporter: PAX8 transcriptional activity inhibition | RMG-I TPO-luciferase reporter, SteadyGlo, 24 h | inhibition, % at 12.6 µM | hit rate 1.2% among 360,000;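 active = mean replicate inhibition at least 60% with every replicate also reaching 60%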;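 note: luciferase light reporting Pax8 driven TPO promoter activity; plate controls were median of neutral control wells for no effect and mitoxantrone controls for full effect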
# EWS-Fli block: EWS/Fli transcriptional activity inhibition; hit rate 0.67% among 350,000; A673 NR0B1-luciferase reporter, viability-normalised; inhibition, % at 12.6 µM;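 active = mean inhibition of at least 50% after viability correction, with every replicate also passing that limit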;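 note: firefly luciferase signal divided by Alamar Blue viability fluorescence both relative to DMSO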
# INS-1E GSIS act: primary screen for activators of insulin secretion dependent on glucose, INS-1E cells, GLuc reporter luminescence; hit rate 0.61% among 370,000; activation, % at 16.6 µM; INS-1E GLuc reporter insulin secretion, 2-3 h;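 active = lowest replicate activation of at least 40%, so every replicate reaches that level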;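 note: 0% = median of neutral control wells and 100% = median of IBMX positive control wells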
# HIV Env fusion: inhibitors of HIV Env-mediated cell fusion; inhibition, % at 12.3 µM; hit rate 1.1% among 360,000; HeLa-JRFL Env/CEM21 cell fusion, luciferase; AID 651610;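 active = mean replicate inhibition score of at least 50 and every replicate individually at or above 50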;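 note: 0% = plate neutral controls and 100% = maraviroc near 300 nM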
# miR-122 sensor: miR-122 inhibition in Huh7 cells. Huh7 miR-122 Renilla luciferase sensor, 48 h; neutral wells = 0, positive control = 100. activation (reporter increase), % at 12.5 µM. hit rate 0.3% among 340,000;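 active = mean replicate activation score at least 90 and every replicate individually at or above 90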;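 note: higher luciferase means less miR-122 activity so hits act as miR-122 inhibitors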
# Starred values were filed as active, the others as inactive; ? = inconclusive; / = no result shown; [ ] = another dose, or the depositor's remark.
SMILES,C2C12 statin,PAX8 reporter,EWS-Fli block,INS-1E GSIS act,HIV Env fusion,miR-122 sensor
CCOc1ncccc1C(=O)Nc1ccc(S(=O)(=O)NC2=NCCCCC2)cc1,/,-10,5,33,0,/
COC(=O)C[C@H]1CC[C@H]2[C@@H](COc3ccc(NC(=O)c4cnccn4)cc3C(=O)N2C)O1,-6,-1,-4,7,/,27[16.7 µM]
CCCCNS(=O)(=O)c1ccc2nc(-c3cccnc3)cc(C(=O)NC(C)C)c2c1,1,6,3,2,4,69
CC(=O)Nc1cccc(Nc2nc(-c3ccccc3F)nc3ccccc23)c1,106*,2,0,-5,40,-2
COc1ccccc1N1CCN(C(=O)Cn2c(=O)[nH]c3ccsc3c2=O)CC1,-3,7,/,/,-82,-17
CC(=O)Nc1ccc(N(CC(O)Cn2c3ccccc3c3ccccc32)S(=O)(=O)c2ccc(C)cc2)cc1 (configuration not stated),/,31,6,-17,105*,-4
CCOc1ccc(CCNC(=O)COC(=O)c2nccnc2N)cc1OCC,6,-1,0,51*,7,/
C[C@@H]1CN([C@@H](C)CO)C(=O)c2cc(NC(=O)Nc3ccc(C(F)(F)F)cc3)ccc2O[C@@H](C)CCCCO[C@H]1CN(C)Cc1ccc2c(c1)OCO2,/,83*,-2,-3,10[16.7 µM],-19[16.7 µM]
CN1CCN(CCCNC(=O)c2ccc(/C=C3\Oc4ccccc4N(Cc4ccccc4F)C3=O)cc2)CC1,?,13,20,93*,2,/
Nc1nc2nc(-c3cccs3)cc(C(F)(F)F)n2n1,/,0,-9,22,-9,/
Cc1ccc(NC(=S)N/N=C/c2c(C)nn(-c3ccccc3)c2N2CCCC2)cc1,/,7,-3,64*,/,/
COc1cc(C2CC(=O)Oc3cc4c(cc32)OCO4)cc(OC)c1OC (configuration not stated),-2,-21,-10,28,20,3
C=C(C)C(=O)Nc1nnc(-c2cccs2)s1,/,24,/,118*,7,/
COC(=O)c1sc(S(=O)(=O)Nc2ccc3cn[nH]c3c2)c(C(=O)OC)c1C,117*,5,/,/,-9,28
C[C@@H]1CN([C@H](C)CO)C(=O)c2cc(NC(=O)Nc3ccc(F)cc3)ccc2O[C@@H]1CN(C)S(=O)(=O)c1ccccc1,-35,2,3,-13,/,10[16.7 µM]
CCOC(=O)N1CCN(c2c(N3CCN(c4ccc(F)cc4)CC3)c(=O)c2=O)CC1,-5,13,9,3,3,-7
Cc1ccc(S(=O)(=O)N[C@H]2C=C[C@H](CC(=O)N3CCc4ccccc4C3)O[C@H]2CO)cc1,3,11,7,-8,-1[16.7 µM],/
COCc1cc(N2CCN(C(=O)OC(C)(C)C)C[C@H]2C)ccc1N1CCS(=O)(=O)CC1,/,11,18,-22,59*,/
C[C@H](CO)N1C[C@H](C)[C@@H](CN(C)S(=O)(=O)c2cn(C)cn2)Oc2ccc(NC(=O)CCC(F)(F)F)cc2C1=O,-6,/,4,29,/,1[16.7 µM]
C[C@H](CO)N1C[C@H](C)[C@@H](CN(C)C(=O)NC2CCCCC2)Oc2ccc(NC(=O)Nc3ccc(C(F)(F)F)cc3)cc2CC1=O,-48,59,9,-14,-18[16.7 µM],7[16.7 µM]
Cc1nn(-c2ccccc2)c(N2CCCC2)c1/C=N/NC(=S)Nc1ccccc1C(F)(F)F,/,9,15,/,11,/
COc1ccc(-c2cc(=O)oc3cc(O)ccc23)cc1,/,5,15,56,36,/
O=c1ccc(-c2ccc(S(=O)(=O)Nc3cccc([N+](=O)[O-])c3)s2)n[nH]1,26,-2,/,77*,3,-1
CC1CCCC(C)N1CCCNC(=O)c1ccc2c(c1)NC(=O)c1ccccc1S2 (configuration not stated),-1,-19,10,-1,?,-4
COc1ccc(/C(=C/c2ccc(OC(F)F)c(OC)c2)C(=O)O)cc1OC,/,-2,-6,75*,-8,/
COc1cccc(C(=O)Nc2ccc3c(c2)OC[C@@H](C)N(CCc2ccccc2)C[C@@H](C)[C@H](OC)CN(C)C3=O)c1,20,68*,-1,-11,/,/
